Screening data deposited in PubChem BioAssay by Broad Institute.
The list is not random: actives were taken first. Their share in the collection is about 0.65%.
Vc quorum ag-1: quorum light induction in luxS cqsA deficient V. cholerae | V. cholerae BH1578 lux reporter, luminescence, 6 h | activation, % at 18.7 µM | actives 0.16% (n = 350,000) | AID 588436; in the data active means activation mostly above about 9.7%, no sharp cut-off; inconclusive means no clear call, values can overlap the other calls; inactive means mostly below about 3.7%
Y pestis TopoI: blocks Yersinia pestis topoisomerase I activity; Y. pestis Topo-I cleavage product accumulation, plate reader; activity, % at 10 µM; actives 0.064% (n = 360,000); AID 504884; in the data active means activity above about 50%, passing the limit was not always enough; inconclusive means no clear call, values can overlap the other calls
PrP 5UTR inh: inhibition of PrP 5' UTR reporter expression | cell-based PrP 5' UTR mRNA reporter, plate reader | inhibition, % (no concentration beside the values) | actives 0.35% (n = 340,000) | AID 488862; in the data active means inhibition above about 52%
TcdB GH inh: inhibitors of Clostridioides difficile toxin B glycohydrolase; TcdB glycohydrolase enzymatic assay, plate reader; inhibition, % at 9.99 µM; actives 0.24% (n = 350,000); in the data active means inhibition above about 10%
UGM FP inh: inhibitors of M. tuberculosis UDP-galactopyranose mutase; P9WIQ1; purified UGM, fluorescence polarization probe displacement; inhibition, % at 10 µM; actives 0.06% (n = 320,000); AID 504406; in the data active means inhibition above about 10%, passing the limit was not always enough; inconclusive means no clear call, values can overlap the other calls
PrP 5UTR single: prion 5' UTR mRNA inhibition, cherry-pick retest; shares compounds with PrP 5UTR inh; cell-based prion protein 5' UTR reporter, plate reader; inhibition, % at 2.5 µM; actives 48% (n = 1,100); in the data active means inhibition above about 54%; inconclusive means no clear call, values can overlap the other calls
DNA intercal FP: intercalates into DNA, flagged in counter-screen; shares compounds with UGM FP inh; acridine orange-DNA binding, fluorescence polarization; AC50, µM; actives 60% (n = 35); AID 463198;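 active means fitted AC50 no greater than ten times the top concentration tested, cut at about 17 µM in these data; inconclusive means flat fit with 30 to 70% signal change, or an unreliable fit; inactive means AC50 beyond ten times the top concentration tested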
Vc quorum ag-2: induces V. cholerae light production without autoinducers; shares compounds with Vc quorum ag-1; V. cholerae BH1578 lux reporter, luminescence, 6 h; activation, % at 50 µM; 620 tested, under 10 active; call rule not given here
Hits are given with their value; . = inactive; ? = inconclusive; / = no result shown.

SMILES	Vc quorum ag-1	Y pestis TopoI	PrP 5UTR inh	TcdB GH inh	UGM FP inh	PrP 5UTR single	others
CCOc1ccccc1C(=O)N1CCN(c2ccc(C(F)(F)F)cn2)CC1	.	.	62.0	.	.	.
CN/N=C/c1ccc(C#N)cc1	.	.	.	.	.	/
CO[C@@H]1CN(C)C(=O)c2cc(NC(=O)c3ccc(F)cc3)ccc2OC[C@H](C)N(C(=O)CN(C)C)C[C@@H]1C	/	/	/	.	/	/
O=C(NC1CCCC1)N[C@@H]1C=C[C@H](CC(=O)N2CCOCC2)O[C@H]1CO	/	/	/	.	/	/
COc1ccc(NC2Oc3cc4c(cc3C(c3cc(OC)c(OC)c(OC)c3)C2C)OCO4)cc1 (stereo not given)	.	.	61	.	/	.
CC1(C)Oc2cc3oc(-c4cc(O)cc(O)c4)cc3cc2CC1O (stereo not given)	.	.	70.7	.	.	?
S=C(Nc1ccccc1)Nc1ccc(OCc2ccc(Cl)cc2Cl)cc1	.	.	89	/	.	87
Cc1ccc(C)n1-c1sc2c(c1C#N)CCC(C)C2 (stereo not given)	.	.	.	/	.	/	Vc quorum ag-2=.
CCc1ccn2cc(-c3cc(-c4ccccc4)no3)nc2c1	.	.	71.3	.	.	82.5
COc1ccc2c(c1)CC=C1C2CCC2(C)C(=O)C(=NO)CC12 (stereo not given)	.	.	.	.	/	/
C[C@@H]1CN([C@@H](C)CO)S(=O)(=O)c2ccc(C#CC3CC3)cc2O[C@@H]1CN(C)CC1CC1	/	/	/	.	/	/
CN(C)c1ccc2nc3ccc(=[N+](C)C)cc-3sc2c1	.	.	.	.	.	/
CCCC(=O)N1N=C(c2ccccc2)CC1c1cn(C)c2ccccc12 (stereo not given)	.	56	.	/	.	/
Cc1cccc(-c2cc3nc4c(c(N5CCC6(CC5)OCCO6)n3n2)CCCC4)c1	.	.	.	.	.	/	Vc quorum ag-2=.
Cc1cc(C)c2nc(C(F)(F)F)nc(NCCCN3CCCC3=O)c2c1	.	.	.	/	.	/	DNA intercal FP=.
COc1ccc2c3c([nH]c2c1)[C@H](CO)N(Cc1ccccc1F)CC31CN(S(C)(=O)=O)C1	/	/	/	.	/	/
C[C@@H]1CCCCO[C@@H](CN(C)Cc2ccc(Cl)c(Cl)c2)[C@@H](C)CN([C@@H](C)CO)C(=O)c2cc(NC(=O)Cc3ccccc3)ccc2O1	/	/	/	.	/	/
COc1ccc2noc3c2c1C(=O)c1ccccc1-3	.	.	.	.	83.9	/	DNA intercal FP=3.07
COc1cccc(C(=O)Nc2cc(C)on2)c1OC	.	.	.	.	.	/
COc1cc(NC(=O)c2ccccc2)c(OC)cc1NC(=O)CN1C(=O)N(C)C2(CCCCC2)C1=O	.	.	.	.	/	/	Vc quorum ag-2=.
COc1cccc2c1C(=O)c1c(O)c3c(c(O)c1C2=O)CC(O)(C(=O)CO)CC3OC1CC(N)C(O)C(C)O1 (stereo not given)	/	/	/	/	/	/	DNA intercal FP=6.83
Cc1nc2c(-c3ccc(Cl)cc3)cnn2c(N)c1-c1ccc(F)cc1	.	.	56	.	.	.
O=C(NCCN1CCOCC1)c1cccc(NS(=O)(=O)c2ccc(Br)cc2)c1	23.2	.	.	.	/	/	Vc quorum ag-2=.
O=C(Nc1ccc2c(c1)OCO2)N[C@H]1CC[C@@H](CCNC(=O)C2CCC2)O[C@H]1CO	/	/	/	.	/	/
CC(=O)Nc1cccc(N)c1	.	.	.	.	.	/	DNA intercal FP=.
SMILES	Vc quorum ag-1	Y pestis TopoI	PrP 5UTR inh	TcdB GH inh	UGM FP inh	PrP 5UTR single	others
C[C@@H]1CN([C@H](C)CO)S(=O)(=O)c2ccc(C#Cc3ccc(F)cc3)cc2O[C@@H]1CN(C)C(=O)c1ccccn1	/	/	/	.	/	/
CC1=Nc2ccccc2/C1=C\c1nc(-c2ccccc2)oc1O	.	.	.	/	.	/
COc1ccc(-c2cc(-c3cccs3)c(C#N)c(SCC(=O)NCc3ccco3)n2)cc1	.	.	68	/	.	86
Cc1cc(=O)[nH]c(CN2CCC(c3ccccc3)CC2)n1	/	.	.	.	.	/	Vc quorum ag-2=.
C/C=C/c1ccc2c(c1)O[C@@H](CN(C)C(=O)Nc1cc(F)ccc1F)[C@H](C)CN([C@@H](C)CO)S2(=O)=O	/	/	/	.	/	/	DNA intercal FP=.
CNC[C@@H]1OCCCC[C@@H](C)Oc2ccc(NC(=O)c3ccccc3)cc2C(=O)N([C@@H](C)CO)C[C@@H]1C	/	/	/	.	/	/
Clc1ccc(-c2cccs2)nn1	.	.	.	.	.	/
O=C1c2ccccc2-c2onc3ccc(NCCCn4ccnc4)c1c23	/	/	/	/	83.0	/	DNA intercal FP=2.5
C[C@@H]1CN([C@@H](C)CO)C(=O)c2cc(NC(=O)Cc3cn(C)c4ccccc34)ccc2O[C@@H]1CN(C)Cc1ccc(-c2ccccc2)cc1	/	/	/	.	/	/
Cc1ccc(N(C(C)C(=O)O)S(=O)(=O)c2c(C)[nH]c(=O)[nH]c2=O)cc1 (stereo not given)	.	.	.	.	.	/
Cc1nc2c(-c3ccc(F)cc3)cnn2c(N)c1-c1ccccc1	.	.	68	.	.	.
O=C(c1ccco1)N1CCN(S(=O)(=O)/C=C/c2ccccc2)CC1	.	.	56.4	.	.	.
O=C(c1cc(S(=O)(=O)NCc2ccco2)ccc1Br)N1CCOCC1	.	.	79	.	.	.
CCOc1cc(/C=N/O)ccc1OS(=O)(=O)c1ccc(C)cc1	.	.	.	/	.	/
CN(C)/C=C1\C=C2C(=O)c3ccccc3N2C1=O	.	.	.	.	103.2	/	DNA intercal FP=0.458
O=c1cc(-c2ccc(O)cc2)oc2ccc3ccccc3c12	.	.	78	.	.	73
Cc1noc(C)c1S(=O)(=O)Nc1ccc2c(c1)CC(=O)N([C@H](C)CO)C[C@@H](C)[C@@H](CN(C)S(=O)(=O)c1cn(C)cn1)O2	/	/	/	.	/	/
CCCNC(=O)N1C[C@H]2[C@@H](c3ccccc31)[C@@H](CO)N2Cc1cccc(OC)c1	/	/	/	.	/	/
CC(C)CSC1=NSC2=NC(=O)/C(=C\c3coc4ccccc4c3=O)C(=N)N12	.	.	.	/	.	/	DNA intercal FP=17.4
Cc1ccccc1S(=O)(=O)N1[C@@H](C#N)[C@@H](c2ccc(-c3ccc(F)cc3)cc2)[C@@H]1CO	/	/	/	.	/	/
COc1cc(C(=O)Nc2ccc(NC(=O)C(C)C)nc2)cc(OC)c1OC	6.7	.	.	/	.	/	Vc quorum ag-2=.
CN(C(=O)COc1ccccc1)C1CCS(=O)(=O)C1 (stereo not given)	.	.	.	.	.	/
Cc1c(N(C)CS(=O)(=O)O)c(=O)n(-c2ccccc2)n1C	.	.	58	.	.	.
Cc1cccc(OCCSc2nncn2C)c1	.	.	.	.	.	/
Cc1cc(N)nc(=O)n1C1CC(O)C(CO)O1 (stereo not given)	.	.	59	.	/	.
COCC(=O)Nc1ccc2c(c1)C(=O)N(C)[C@@H]1CC[C@@H](CC(=O)NCCc3ccccc3)O[C@H]1CO2	/	/	/	.	/	/
COC(=O)Nc1ccc(S(=O)(=O)N2CCCC(C(=O)O)C2)cc1 (stereo not given)	.	.	.	.	.	/
CC(=O)Nc1cccc(C)c1	.	.	.	.	.	/
CSC1=NSC2=NC(=O)/C(=C\c3coc4ccccc4c3=O)C(=N)N12	.	.	.	.	.	/
